From PubChem BioAssay (NCI)
About 83,000 compounds went through this panel and 20% of them were active in at least one assay; those are over-represented in the sample as a whole.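 Percent growth is the endpoint: 0 to 100 indicates growth inhibition (40 means 60% inhibition), 0 means no net growth, and negative values indicate cell death.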 A number with no mark means an inactive call. Calls of active or inactive are those of the source.

system: CAKI-1 renal; assay: NCI-60 one-dose screen, 48 h (100 = growth as untreated, 0 = no growth, -100 = all killed); details: 10 µM unless noted
Description: Growth inhibition of the CAKI-1 human tumor cell line is measured as a screen for anti-cancer activity. Cells are grown in 96 well plates and exposed to the test compound for 48 hours. Compounds are tested at a single concentration, which is 10^-5 M for most compounds. The reported endpoint is percent growth (GI% or GIPRCNT), where numbers from 0 - 100% represent growth inhibition, and numbers from -100% - 0 represent cell death. For example, a value of 40 represents 60% growth inhibition. A value of 0 means no net growth occurred over the course of the experiment. A value of -40 indicates 40% of cells at the beginning of the experiment died by the end of the experiment. A value of -100 means all cells are dead at the end of the experiment.
NCI-60 Human Tumor Cell Lines Screen was performed using the standard one-dose NCI protocol, which is described in more detail at https://dtp.cancer.gov/discovery_development/nci-60/default.htm.
Compounds with GIPRCNT values below 10 were considered active. Activity score was based on GIPRCNT using the following formula: […]
Score is 0 for GIPRCNT values of 100 or above, 50 for GIPRCNT values of 0, and 100 for GIPRCNT values of -100.

Point of comparison: Cc1cccc(NC(=O)c2sc3nc4c(cc3c2N)CCCC4)c1C, growth 34.8%. Against it:
- COc1cc(C(C)n2cc(-c3ccccc3)nn2)ccc1OC1CCCCC1 (stereo not given) — higher, 48.7%
- COc1cc(C(=O)O/N=C(\N)Cc2cccc3ccccc23)cc(OC)c1OC — lower, 22.9%
- CN1CCN(Cc2ccc(C(=O)Nc3cncc(C#Cc4cnc5cccnn45)c3)cc2C(F)(F)F)CC1 — lower, 13.9%
- CN(C)c1ccc(N=Cc2ccc(N3CCOCC3)cc2)cc1 — higher, 86.6%
- CCN1C(=O)N(c2ccccc2)C2NN=c3s/c(=C4\C(=O)N(C(C)C)c5ccccc54)c(=O)n3C21 (stereo not given) — higher, 49.1%
- CN1C(=O)N(C)C2C1NN=c1s/c(=C\c3ccc(Cl)cc3Cl)c(=O)n12 (stereo not given) — higher, 40.9%
- N#Cc1c(N)nc2c(c1N)C(c1ccc(F)cc1)c1ccc(N)cc1O2 (stereo not given) — higher, 91.3%
- COC(=O)/C(CCC=C(C)C)=C1\[C@@H](OC(C)=O)C[C@@]2(C)[C@H]1CC(=O)[C@H]1[C@@]3(C)CC[C@H](NCc4ccccc4)[C@@H](C)[C@@H]3CC[C@@]12C — higher, 86.8%
- CCCc1c(C)c2sc(=O)[nH]c2[nH]c1=O — higher, 99%
- CN1C(=O)N(C)C2C1NN=c1s/c(=C\c3c[nH]c4ccccc34)c(=O)n12 (stereo not given) — higher, 81.7%
- FC(F)(F)c1cccc(CNC2CCN(CCc3ccccc3)CC2)c1 — higher, 60.2%
- Clc1ccc(Nc2nnc(-c3ccc4c(c3)OCO4)o2)cc1 — higher, 98.4%
- O=C(NC1C(O)OC(CO)C(O)C1O)NS(=O)(=O)c1ccc(Cl)cc1 (stereo not given) — higher, 94.4%
- COc1ccc(CCN2C(=O)CCSC2=S)cc1 — higher, 44.8%
- Clc1ccc(Nc2scc3[n+]2CCC3)cc1 — higher, 84.8%
- COc1ccc(Cn2c(Br)c3c(c2-c2cc(OC)c(OC)c(OC)c2)CCc2sc(NC(C)=O)nc2-3)cc1 — higher, 44%
- COC(=O)/C(CCC=C(C)C)=C1\[C@@H](OC(C)=O)C[C@@]2(C)[C@H]1C[C@@H](O)[C@H]1[C@@]3(C)CC[C@H](NCCCNCCCCNCCCN)[C@@H](C)[C@@H]3CC[C@@]12C — higher, 61.9%
- CCN1C(=O)N(CC)C2C1NN=c1s/c(=C3\C(=O)N(C(C)C)c4ccccc43)c(=O)n12 (stereo not given) — lower, 31.8%
- COc1cc(/C=C2\CN(C)C/C(=C\c3cc(CN4CCOCC4)c(O)c(OC)c3)C2=O)cc(CN2CCOCC2)c1O — higher, 82.7%
- CN(C)/C=C1\SC(=Nc2ccc(Cl)cc2)NC1=O — higher, 96.1%
- O=C1c2cc(I)ccc2Oc2cc([N+](=O)[O-])ccc2N1c1ccc(Cl)cc1F — higher, 63.9%
- COc1ccc(OC)c(N(CCN2C(=O)c3ccccc3C2=O)C(=O)CCl)c1 — lower, 29.9%
- CCCCCCCCCCCCCCn1cc(C2=C(c3coc4ccc(OC)cc34)C(=O)NC2=O)c2ccccc21 — higher, 88.8%
- O=C(c1ccccc1)N(CCc1ccc(Cl)cc1)C(=S)N(C(=O)c1ccccc1)c1ccccc1 — higher, 96.9%
- C1=CC2(C=C1)OC21CCC2(C=CC3(C2)OC3C2CCCCC2)CC1 (stereo not given) — higher, 93.6%
- COc1nccc2cc3c(=O)n4c(cc5ccccc54)c(=O)n3c12 — higher, 92.5%
- O=c1c(-c2nc3ccccc3[nH]2)cc2ccccc2n1Cc1cn(Cc2ccc(F)cc2)nn1 — lower, 32.9%
- COc1ccccc1N1CCN(C(CNS(=O)(=O)c2ccc(Cl)cc2)c2cccnc2)CC1 (stereo not given) — higher, 104%
- COc1cc(C2C3=C(COC3=O)N(CCO)c3cc4c(cc32)CCC4)cc(OC)c1O (stereo not given) — lower, 21.1%
- S=C1CCCC(=S)N1 — higher, 93%
- O=C(NCc1ccco1)C1CN(c2ccc(Cl)cc2)N(c2ccc(Cl)cc2)C1=O (stereo not given) — higher, 41.1%
- O=C1/C(=C/c2cccc(O)c2)COc2ccc(O)cc21 — higher, 95.3%
- N#C/C(=C\c1c(-c2ccccc2)[nH]c2ccccc12)S(=O)(=O)c1ccccc1 — higher, 41.5%
- CC1=C(C(=O)OCC2CCN(C(=O)OC(C)(C)C)CC2)[C@H](c2cccc(Br)c2)C2=C(CC(C)(C)CC2=O)N1 — lower, 26.6%

In the case of NCCOc1ncccc1/C=C1\c2ccccc2-c2ccc([N+](=O)[O-])cc21, the growth was -39.3% (active).
In the case of CCCCc1ccc(NS(=O)(=O)c2cc3c4c(c2)CCN4C(=O)CC3)cc1, the growth was 9.87% (active).
For CN(O)c1nc(N(C)O)nc(N2CCOCC2)n1, the growth was -11.2% (active).
In the case of COc1ccc(/C=C2\CCC/C(=C\c3ccc(OC)c(OC)c3)C2=O)cc1OC, the growth was 3.35% (active).
For COc1ccc(C2C3=C(COC3=O)N(CCO)c3cc4c(cc32)CCC4)cc1OC (stereo not given), the growth was 8.75% (active).
